# In the library only some 4.7% were active in any assay of this set; here they are far more common.
# EBI2 block – EBI2 (human) antagonism; 360,000 tested, 0.81% active; inhibition, % at 5 µM; AID 651636; EBI2 beta-arrestin recruitment, luminescence, 7a,25-OHC stimulated; in the data active means inhibition above about 38%;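 further: enzyme fragment complementation signal reports receptor beta-arrestin coupling in cells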
# Target sequence (P32249 whole entry, looked up, the tested form may be a part): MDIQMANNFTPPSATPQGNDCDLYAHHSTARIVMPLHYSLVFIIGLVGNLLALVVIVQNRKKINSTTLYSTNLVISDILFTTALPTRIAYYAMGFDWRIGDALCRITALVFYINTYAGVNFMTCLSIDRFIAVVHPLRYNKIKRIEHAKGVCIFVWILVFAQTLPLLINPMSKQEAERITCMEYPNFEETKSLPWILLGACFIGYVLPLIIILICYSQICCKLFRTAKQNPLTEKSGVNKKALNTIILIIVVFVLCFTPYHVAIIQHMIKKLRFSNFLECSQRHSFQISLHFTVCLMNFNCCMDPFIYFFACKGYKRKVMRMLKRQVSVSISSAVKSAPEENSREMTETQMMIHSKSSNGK
# tim10-1 inh – growth inhibitors of tim10-1 mutant yeast | S. cerevisiae tim10-1 ts strain growth, BacTiter-Glo, 24 h | inhibition, % at 20 µM | 330,000 tested, 2.2% active;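 active means inhibition of at least 40%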;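 further: mutant grown at 25 °C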
# TIM10 inh – growth inhibitors of TIM10 yeast strain. 330,000 tested, 1.4% active. S. cerevisiae TIM10 strain growth, BacTiter-Glo luminescence, 24 h. inhibition, % at 10 µM;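 active means inhibition of 40% or more at the single tested concentration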;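 further: wild-type TIM10 isogenic control strain grown at permissive 25 °C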
# PfHsp90 yeast 2 – growth inhibition of yeast expressing Plasmodium Hsp90; S. cerevisiae expressing PfHsp90, BacTiter-Glo ATP, 48 h; yeast lacking PDR1 and PDR3 efflux regulators; inhibition, % at 9.4 µM; 310,000 tested, 0.32% active; AID 504621;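 active means every replicate shows inhibition above about 80%, whatever the replicate mean, limit read from the data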
# tim23-1 inh – growth inhibitors of tim23-1 mutant yeast; S. cerevisiae tim23-1 growth, BacTiter-Glo luminescence, 24 h; inhibition, % at 20 µM; 330,000 tested, 1.3% active; AID 463212;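 active means growth inhibition of the mutant yeast at or above 50%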;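 further: temperature-sensitive mutant grown at 25 °C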
# SKKanGAS inh – blocks kanamycin growth of S. pyogenes SKKanGAS strain; inhibition, % at 7.5 µM; BacTiter-Glo, 6 h; AID 1662; 300,000 tested, 1.3% active;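 active means mean replicate score, as percent of positive control median, at least 50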;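 further: strain carries kanamycin resistance gene driven by streptokinase promoter and grows in 40 µg/ml kanamycin; loss of luminescence reflects streptokinase promoter inhibition or plain growth inhibition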
# EBI2 antag conf – EBI2 (human) antagonism, single concentration confirmation. shares compounds with EBI2 block. EBI2 beta-arrestin luminescence, 7a,25-OHC antagonism. inhibition, % at 5 µM. 2,400 tested, 29% active;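 active means inhibition of at least 50%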
# EBI2 agonist – activates EBI2, counter-screen for EBI2 antagonists | shares compounds with EBI2 block | EBI2-expressing cells, agonist mode, luminescence, 60 min; 0% vehicle, 100% 7α,25-dihydroxycholesterol control | activation, % at 5 µM | 2,400 tested, under 10 active | AID 652000;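 active means activation of at least 50%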
# bGal counter – inhibits E. coli beta-galactosidase, counter-screen for EBI2 antagonists | shares compounds with EBI2 block | purified beta-galactosidase, luminescent Galacton Star, 15 min | inhibition, % at 5 µM | 2,400 tested, 1% active;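 active means replicate-average signal at least 3 plate SD below neutral wells, shown as high inhibition, flagging enzyme-inhibiting false positives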;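 further: higher means stronger loss of beta-gal luminescence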
# Hits are given with their value; - = inactive; . = not tested or not shown; ! = not active in a repeat.
SMILES,EBI2 block,tim10-1 inh,TIM10 inh,PfHsp90 yeast 2,tim23-1 inh,SKKanGAS inh,EBI2 antag conf,EBI2 agonist,bGal counter
CC(=O)N1CCOc2ccc(S(=O)(=O)N3CCC(C(=O)NCc4ccc(C)cc4)CC3)cc21,94.0,-,-,-,-,-,84.5,-,-
COc1ccc(-c2nnc(C3CCN(S(=O)(=O)c4ccccc4)CC3)o2)cc1,47.4,-,-,-,-,-,-,-,-
COc1ccc(NC(=O)/C(C#N)=C/c2c(C)nn(-c3ccc(F)cc3)c2Cl)cc1Cl,59.9,-,-,-,-,-,-,-,-
Cc1ccc(Cn2c(=O)n(Cc3ccco3)c(=O)c3ccccc32)cc1,69,-,-,-,-,55,-,-,-
OC[C@@H]1CN(Cc2ccc(Cl)cc2)C[C@H](n2cnc3c(NC4CC4)ncnc32)O1,82.5,.,.,.,.,.,82.2,-,-
O=C(NCc1ccc(F)cc1)c1ccc(S(=O)(=O)N2CCCCC2)cc1,-,-,-,-,-,.,.,.,.
CC1(C(=O)Nc2cnc3ccccc3c2)CCN1C(=O)CC(c1ccccc1)c1ccccc1 (stereo not drawn),75,.,.,.,.,.,55,-,-
CCC(=O)N1CCc2cc(S(=O)(=O)CCC(=O)Nc3cccc(C)n3)ccc21,-,-,-,-,-,-,.,.,.
CCOc1ccc(N2CSC(=S)N(c3ccc(OCC)cc3)C2)cc1,61.9,-,-,-,-,-,-,-,-
CC(C)C[C@@H](C(=O)N[C@@H](C(=O)O)c1ccccc1)N1C(=O)N2CCc3c([nH]c4ccccc34)[C@@]2(C)C1=O,-,-,-,-,-,-,.,.,.
O=C(Nc1ccc([N+](=O)[O-])cc1)N1CCc2ccccc2C1,-,-,-,-,-,-,.,.,.
COc1ccc(/C=N/NC(=O)Nc2cccc3nsnc23)c(OC)c1,53,-,-,-,-,-,-,-,-
Cc1ccc(OCC(=O)N2CCN(C(=O)c3ccncc3)CC2)cc1,44,-,-,-,-,-,-,-,-
C=C(C)CC(NCCc1ccccc1)c1ccco1 (stereo not drawn),-,.,.,-,.,-,.,.,.
C=CCN(c1ccccc1)S(=O)(=O)c1cccc(C(=O)Nc2nc3ccccc3[nH]2)c1,-,-,-,-,-,-,.,.,.
Cc1nc2cc(NC(=O)NCc3ccco3)ccc2n1C,-,-,-,-,-,-,.,.,.
COCC(C)n1c(-c2ccc3c(c2)NC(=O)CO3)csc1=Nc1ccc(OC(F)F)cc1 (stereo not drawn),58,-,-,-,-,-,58!,-,-
Oc1ccc(Cl)cc1C(C#Cc1ccccc1)N1CCOCC1 (stereo not drawn),-,-,-,-,-,-,.,.,.
CN(C)S(=O)(=O)c1ccc(NC(=O)CCCNC(=O)c2ccc(Cl)cc2)cc1,-,-,-,-,-,-,.,.,.
O=C(NCc1cccnc1)/C(=C/c1ccc(-c2cccc(C(F)(F)F)c2)o1)NC(=O)c1ccccc1,-,-,-,.,-,-,.,.,.
O=C(/C=C/c1ccc(OC2CSC2)cc1)c1ccc(Cl)cc1,43,-,-,-,-,-,-,-,-
O=C(COC(=O)/C=C/c1cc(Br)ccc1F)NC1CC1,-,-,-,.,-,.,.,.,.
COc1ccc(CNc2ccc(-c3ccc(OC)cc3)nn2)cc1,74.3,-,-,-,-,-,-,-,-
COc1ccc(Br)cc1CN(C)CC(O)COc1ccc(Br)cc1 (stereo not drawn),90.7,-,-,-,-,-,58.8,-,-
O=C1NCCc2c1[nH]c1ccccc21,-,-,-,-,-,-,.,.,.
Cc1cccc(Oc2ncnc3oc(-c4ccccc4)cc23)c1C,67,-,-,.,-,-,-,-,-
COc1ccc(C(=O)Nc2ccc(O)c3c(=O)cc(-c4cccc(Cl)c4)oc23)cc1,44,-,-,-,-,-,-,-,-
CCCCSc1nc2ccc(Nc3nc(N4CCOCC4)nc(N4CCOCC4)n3)cc2s1,46.4,-,-,-,-,-,-,-,-

# Source: PubChem
